Compounds with a hit are over-represented: about 2.9% of the library has one in this group of screens.
DRD3 antagonist: qHTS of D3 Dopamine Receptor Antagonist: qHTS. D(3) dopamine receptor (Homo sapiens), P35462. D3R cells, DiscoveRx beta-arrestin luminescence, antagonist mode; stronger effect = lower value. max response, negative = inhibition, %. 2.5% of 360,000 active. AID 652054, 2013; in the data active = max response below about -50%; inconclusive = no clear call, values can overlap the other calls; also: % is scaled to controls: 0 for no effect and ±100 for the full control effect
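Cells expressing the human receptor were seeded at 1500 cells/well, incubated overnight at 37 degrees C in 5% CO2, then exposed to library compounds with dopamine controls for 90 minutes at 37 degrees C before luminescent detection.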
B2AR arrestin: qHTS assay of beta-arrestin-biased ligands of beta2-adrenergic receptor. Beta-2 adrenergic receptor (Homo sapiens), P07550. beta-arrestin recruitment to beta2AR, cell-based reporter. 0.02% of 330,000 active. Potency, µM (titrated, usually from 46.1 µM), inactives show at the highest dose activation, usual class: activators;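 also: potency is read from the fitted curve at half-maximal effect; 0% = DMSO controls and full agonism = EC100 isoproterenol or metaproterenol; nearly all actives have a fitted effect of over 65% in size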
a7 integrin act: qHTS for Activators of Integrin-Mediated Alleviation for Muscular Dystrophy; alpha7betagal myoblasts, beta-gal FDG fluorescence, 48 h; 0.064% of 350,000 active; Potency, µM (series often up to 38.3 µM), inactives show top-dose activation, hits mostly activators;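 also: potency is read from the fitted curve at half-maximal effect; 100% = response of the positive control SU9516; nearly all actives have a fitted effect of over 60% in size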
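Alpha7betagal+/- myoblasts (passage 13) were plated 16-24 hr, then exposed to compounds (1:260 dilution of DMSO stock) for 48 hours at 37C. After MPER lysis, β-galactosidase reporter activity was read as FDG fluorescence (ex 480/em 540) after 30 minutes.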
mIDH1 inhibitor: qHTS for Inhibitors of mutant isocitrate dehydrogenase 1 (IDH1): qHTS. 0.093% of 390,000 active. Isocitrate dehydrogenase [NADP] cytoplasmic (Homo sapiens), O75874. Potency, µM (series often up to 76.6 µM), without a hit: at the highest dose activity change, negative = inhibition, hits mostly inhibitors. IDH1-R132H enzyme, NADPH consumption, diaphorase/resazurin fluorescence; also: potency is read from the fitted curve at half-maximal effect; % is scaled to controls: 0 for no effect and ±100 for the full control effect; nearly all actives have a fitted effect of over 65% in size
Target sequence (O75874 whole entry R132H, stated change not applied): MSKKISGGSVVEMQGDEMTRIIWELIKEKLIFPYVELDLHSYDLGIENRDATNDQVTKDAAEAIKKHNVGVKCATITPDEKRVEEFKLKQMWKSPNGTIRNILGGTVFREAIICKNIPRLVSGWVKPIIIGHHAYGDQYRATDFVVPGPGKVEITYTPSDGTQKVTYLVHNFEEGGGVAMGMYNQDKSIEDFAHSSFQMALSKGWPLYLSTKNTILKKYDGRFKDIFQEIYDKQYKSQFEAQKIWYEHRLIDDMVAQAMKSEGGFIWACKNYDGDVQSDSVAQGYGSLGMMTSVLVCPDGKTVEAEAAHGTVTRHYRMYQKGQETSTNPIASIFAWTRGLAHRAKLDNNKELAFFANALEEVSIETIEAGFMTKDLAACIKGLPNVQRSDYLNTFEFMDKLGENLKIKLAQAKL
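IDH1-R132H (0.5 ug/mL dispensed) in pH 7.5 Tris buffer was preincubated 30 min with compound, then given a substrate mix of 0.016 mM NADPH and 2 mM alpha-KG for 80 min at room temperature; remaining NADPH was read by diaphorase/resazurin fluorescence.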
DRD3 agonist: qHTS of D3 Dopamine Receptor Agonist: qHTS; 0.58% of 410,000 active; max activation, %; D(3) dopamine receptor (Homo sapiens), P35462; D3R DiscoveRx beta-arrestin cells, luminescence, 90 min; AID 652048, 2013; in the data active = max activation above about 30%; also: 0% is about no effect
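Cells at 1500/well, incubated overnight, then treated with pinned compounds (dopamine as control) for 90 min at 37 degrees C. DiscoveRx reagent added for 30 - 60 minutes at room temperature; luminescence read.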
Numbers without * were called inactive; ? = inconclusive; nt = not tested or not shown; [ ] = another dose, or the depositor's remark. Unless noted, calls follow the shape of the dose curve; as a rule, active = well fitted curve in the direction sought with a large enough effect; inconclusive = small, poorly fitted or top-dose-only effect, or another doubt; inactive = no such curve, though single readings can be large; an effect the other way counts as inactive or inconclusive.

SMILES | DRD3 antagonist | B2AR arrestin | a7 integrin act | mIDH1 inhibitor | DRD3 agonist
Cc1cccc(/C=C(\c2nc3ccccc3[nH]2)S(=O)(=O)c2ccccc2)c1 | -62* | 0% | -70% | 4% | -16
CC(C)c1ccc(NC(=S)N2CCN(S(=O)(=O)c3ccccc3)CC2)cc1 | 18 | 1% | -23% | 2% | -1
COc1cc(NC(=O)c2cccc3c(-c4cnn(C)c4)coc23)cc(OC)c1OC | 120 | nt | nt | nt | 22
CCOc1ccc(N=C(C)Nc2ccc(OCC)cc2)cc1 | nt | nt | nt | nt | -8
O=c1c(Cc2ccccc2)c(O)ccn1Cc1ccc2c(c1)OCO2 | -4 | 0% | 0% | 10% | 0
O=C(N/N=C/c1cc(Br)cc(Br)c1O)c1ccncc1 | 5 | 0% | -14% | 0% | 7
c1csc(-c2nn3c(C4COc5ccccc5O4)nnc3s2)c1 (configuration not stated) | -11 | 0% | -21% | 3% | 4
O=C(NCC(c1ccco1)N1CCCCC1)c1cc2c(s1)CCCC2 (configuration not stated) | -75* | 0% | -4% | 5% | -24
COc1ccc(C(CNC(=O)Cc2ccccc2F)N2CCCCC2)cc1 (configuration not stated) | ? | 0% | 0% | 6% | -33
CCN1C(=O)[C@H]2[C@@H](c3ccc(-c4cc(C(C)=O)cs4)cc3)N[C@@](Cc3ccccc3)(C(=O)OC)[C@H]2C1=O | -14 | 0% | 27% | -13% | 37*
O=C(CSc1nc(=O)[nH]c2c1CCCC2)NCc1ccc(F)cc1 | nt | nt | nt | 11% | -6
N#CN(Cc1ccccc1)Cc1ccccc1 | 6 | 0% | -8% | 3% | 0
O=C(CSc1nc2c([nH]c3ccccc32)c(=O)n1-c1ccc(F)cc1)NC1CCCCC1 | nt | nt | nt | 4% | -9
N#Cc1ccc2c(c1)C[C@]1(CCCCN3C(=O)c4ccccc4C3=O)Oc3c(c(=O)oc4ccccc34)C2O1 | nt | 0%[9.22 µM] | nt | nt | nt
CO/N=C(/c1nonc1N)N1CCN(c2ccc([N+](=O)[O-])cc2)CC1 | 16 | 0% | -7% | -1% | 2
CC(C)(C)C1C/C(=C/c2ccccn2)C(=O)/C(=C/c2ccccn2)C1 (configuration not stated) | -53* | 0% | ? | -4% | -9
COCCCn1c(SCc2ccccc2)nc2cc(OC)c(OC)cc2c1=N | 34 | 0% | -26% | 7% | 31*
CCOc1ccc(NC(=O)NCCN2CCN(c3cccc(C)c3C)CC2)cc1 | -59* | 0% | -5% | 0% | 63*
N#CCC(=O)Nc1ccc(C(=O)NNC(=O)CCN2CCN(c3ccccc3)CC2)cc1 | -83* | 0% | -26% | 15% | 0
c1ccc(CN2CCC3(CCCc4ccccc43)CC2)cc1 | -105* | 0% | nt | -5% | -91
COC(=O)c1ccc(CN2CCC(Oc3ccc(C(=O)N4CCCCC4)cc3)CC2)cc1 | ? | nt | -41% | 3% | -6
CCOc1ccc(NC(=O)[C@H]2O[C@@H]3OC(C)(C)O[C@@H]3[C@H]3OC(C)(C)O[C@H]32)cc1 | nt | nt | nt | 17% | -7
COc1ccc(CNC(=O)CN(C(=O)CCC(=O)Nc2nccs2)c2ccc(C)cc2)cc1 | -13 | 0% | -15% | 29% | -4
CC12CCC(C(=O)N(CSC(=S)N/N=C\c3ccccc3)C1=O)C2(C)C (configuration not stated) | -69* | 0% | 0% | -1% | 5
COc1cc(C)cc2oc(=O)c(CC(=O)NCc3cccc(Cl)c3)c(C)c12 | nt | nt | nt | -12% | -2
O=[N+]([O-])c1ccccc1OCC(O)CN1CCN(CC(O)COc2ccccc2[N+](=O)[O-])CC1 (configuration not stated) | -93* | -1% | ? | -1% | -5
COc1ccc(N2C(=O)CC(N3CCN(c4ccccc4F)CC3)C2=O)cc1 (configuration not stated) | -66* | 0% | 16% | 2% | 4
O=C(Nc1ccccc1Cl)[C@H](CSCc1ccccc1)N1Cc2ccccc2C1=O | nt | nt | nt | 6% | -8
CCC1(c2ccccc2)NC(=O)N(CC(=O)Nc2ccccc2N2CCCCC2)C1=O (configuration not stated) | 3 | -1% | -15% | 4% | 11

From PubChem
